The term AC50 denotes the midpoint of the concentration-response curve, whichever way the signal moves.

In PubChem BioAssay (EPA / NIEHS) one finds outcome and AC50 data, which are given here for four molecules.

Activity calls are given as the source filed them. Rule for the calls: active = hit-call score of the fitted dose curve at least 0.9, where 1 is the maximum; inactive = score below 0.9.

Assay [1] addresses Bile acid receptor (Homo sapiens) (UniProt Q96RI1). As to the kind of experiment: ATG_IR1_CIS: Attagene CIS-FACTORIAL HepG2 Assay for human Nuclear Receptor Subfamily 1 Group H Member 4 (NR1H4), IR1 submotif (AID 2282946). The settings on record: IR1 reporter transcription, actives raise or lower the signal. An outline of the steps: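 HepG2 cells transiently transfected with multiplexed cis-element reporter units read endogenous transcription factor activity. After 24 h compound exposure, reporter mRNA was quantified by RT-PCR, fluorescent labelling, HpaI digestion and capillary electrophoresis; bidirectional fitting versus DMSO baseline.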

Assay [2] in a line: ATG_GRE_CIS: Attagene CIS-FACTORIAL HepG2 Assay for human Glucocorticoid Response Elements (GRE) (AID 2282947). The settings on record: HepG2 GRE cis-reporter, Attagene multiplex mRNA; actives raise or lower the signal. The method, boiled down:
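Multiplexed cis-reporter mRNA induction, HepG2, 24 h post-dose. RT-PCR, FAM-labelled, HpaI-digested amplicons by CE. Bidirectional fit vs DMSO.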

The nature of assay [3]: ATG_ISRE_CIS: Attagene CIS-FACTORIAL HepG2 Assay for human Interferon Regulatory Factor 1 (IRF1) binding to an Interferon-Stimulated Response Element (ISRE) (AID 2282948). As to conditions: HepG2 ISRE cis-reporter (Attagene), mRNA transcription readout; actives raise or lower the signal. An outline of the steps:
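Endogenous transcription factor activity read as reporter transcript abundance via RT-PCR and capillary electrophoresis. HepG2 cells transiently transfected, 24 h chemical exposure. Gain or loss fitted against DMSO baseline.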

Assay [4] can be described thus: ATG_M_06_CIS: Attagene CIS-FACTORIAL HepG2 Assay for M06 Transcription Factor (Internal Marker) (AID 2282950). The settings on record: HepG2 Attagene CIS-FACTORIAL M06 internal marker reporter; actives raise or lower the signal. An outline of the steps: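 Serves as a background control readout. Transfected HepG2 exposed to compounds for 24 h, then reporter transcripts quantified by fluorescent RT-PCR and capillary electrophoresis. Both directions fitted against DMSO baseline.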

The target in assay [5] is Hepatocyte nuclear factor 6 (Homo sapiens) (UniProt Q9UBC0). As to the kind of experiment: ATG_HNF6_CIS: Attagene CIS-FACTORIAL HepG2 Assay for human Hepatocyte Nuclear Factor 6 (HNF6) (AID 2282952). As to conditions: HepG2 Attagene cis-factorial HNF6 reporter transcription; actives raise or lower the signal. An outline of the steps: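 Endogenous factor activity read in transiently transfected HepG2 via promoter-regulated reporter transcripts. RNA harvested 24 h post-dosing, reverse-transcribed, PCR-amplified, FAM-labelled, HpaI-digested and resolved by capillary electrophoresis; fitted in both directions against DMSO.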
Hepatocyte nuclear factor 6 (Homo sapiens), sequence (Q9UBC0 whole entry, looked up): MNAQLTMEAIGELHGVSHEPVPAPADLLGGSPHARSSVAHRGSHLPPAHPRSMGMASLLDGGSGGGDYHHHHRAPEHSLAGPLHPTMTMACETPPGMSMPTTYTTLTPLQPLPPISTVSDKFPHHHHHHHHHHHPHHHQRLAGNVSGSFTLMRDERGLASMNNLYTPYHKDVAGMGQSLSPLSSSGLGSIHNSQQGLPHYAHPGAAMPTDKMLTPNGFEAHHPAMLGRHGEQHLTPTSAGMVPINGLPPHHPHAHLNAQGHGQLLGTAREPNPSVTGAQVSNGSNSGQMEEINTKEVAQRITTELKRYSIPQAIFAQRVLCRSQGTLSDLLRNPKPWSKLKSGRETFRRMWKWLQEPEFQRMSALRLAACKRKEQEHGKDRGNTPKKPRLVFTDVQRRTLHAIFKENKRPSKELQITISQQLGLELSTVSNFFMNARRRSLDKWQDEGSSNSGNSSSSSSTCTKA

The target in assay [6] is Heat shock factor protein 1 (Homo sapiens) (UniProt Q00613). Description: ATG_HSE_CIS: Attagene CIS-FACTORIAL HepG2 Assay for human Heat Shock Transcription Factor 1 (HSE) (AID 2282953). As to conditions: HepG2 HSE cis-reporter, Attagene RNA transcription; actives raise or lower the signal. The method, boiled down:
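Endogenous transcription factor activity in transiently transfected HepG2, read as reporter mRNA by RT-PCR with fluorescent capillary electrophoresis after 24 h. Gain or loss of signal fitted versus DMSO baseline.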

Assay [7] is described as follows: ATG_MRE_CIS: Attagene CIS-FACTORIAL HepG2 Assay for human Metal Responsive Element (MRE) (AID 2282954). The settings on record: HepG2 MRE cis-reporter transcription, Attagene multiplex; actives raise or lower the signal. An outline of the steps: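 Multiplexed cis-reporter assay in human HepG2 liver cells, 24 h incubation with test chemical. Reporter transcripts measured by RT-PCR and capillary electrophoresis; values from bidirectional curve fitting versus DMSO.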

In assay [8] the target is Paired box protein Pax-6 (Homo sapiens) (UniProt P26367). Description: ATG_Pax6_CIS: Attagene CIS-FACTORIAL HepG2 Assay for human Paired Box 6 (PAX6) (AID 2282956). The settings on record: HepG2 CIS-FACTORIAL PAX6 reporter transcription, RNA readout; actives raise or lower the signal. An outline of the steps:
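Read-out is reporter transcript level, measured by RT-PCR with fluorescent primer extension and capillary electrophoresis after 24 h dosing of transfected HepG2 cells. Activity in either direction fitted relative to DMSO control.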

Assay [9] in a line: ATG_PXRE_CIS: Attagene CIS-FACTORIAL HepG2 Assay for human Pregnane X Receptor Element (PXRE) (AID 2282957). The settings on record: HepG2 Attagene CIS-FACTORIAL PXRE reporter, mRNA; actives raise or lower the signal. An outline of the steps: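 Reporter transcripts under endogenous PXR-responsive cis-regulation quantified from total RNA of transfected HepG2 cells 24 h post-dosing, via RT-PCR with fluorescent primer extension and capillary electrophoresis. Gain or loss of signal fitted against DMSO baseline.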

Assay [10] in a line: ATG_PPRE_CIS: Attagene CIS-FACTORIAL HepG2 Assay for human Peroxisome Proliferator-activated Response Element (PPRE) (AID 2282958). As to conditions: HepG2 PPRE cis-element reporter, Attagene transcription factor profiling; actives raise or lower the signal. An outline of the steps: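 Transcript-level reporter induction in transfected HepG2 cells after 24 h chemical exposure, quantified by fluorescence from RT-PCR products separated by capillary electrophoresis.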

Assay [11] can be described thus: ATG_RORE_CIS: Attagene CIS-FACTORIAL HepG2 Assay for human RAR-related Orphan Receptor Element (RORE) (AID 2282959). As to conditions: HepG2 Attagene cis-factorial RORE reporter, mRNA; actives raise or lower the signal. An outline of the steps: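 Multiplexed reporter assay measuring mRNA induction from a cis promoter element in transiently transfected HepG2 cells after 24 h treatment. Detection via RT-PCR and capillary electrophoresis fluorescence; DMSO serves as baseline.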

Assay [12] can be described thus: ATG_Sox_CIS: Attagene CIS-FACTORIAL HepG2 Assay for human SRY-box transcription factor (SOX) (AID 2282960). The settings on record: HepG2 Attagene cis-factorial SOX reporter, mRNA; actives raise or lower the signal. An outline of the steps:
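Cells were transfected with reporter constructs under cis-regulatory promoters, then exposed to chemicals for 24 h. Reporter transcripts were quantified by fluorescence after RT-PCR and capillary electrophoresis; activity was fitted in both directions against DMSO.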

Assay [13] has as its target Transcription factor Sp1 (Homo sapiens) (UniProt P08047). As to the kind of experiment: ATG_Sp1_CIS: Attagene CIS-FACTORIAL HepG2 Assay for human Specificity Protein 1 (Sp1) (AID 2282961). As to conditions: HepG2 Sp1 cis-reporter transcription, actives raise or lower the signal. An outline of the steps: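 Measures mRNA induction of an Sp1-linked reporter in HepG2 cells 24 h post-dosing. Multiplexed reporters read by RT-PCR and capillary electrophoresis; DMSO serves as negative control and baseline.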

The nature of assay [14]: ATG_SREBP_CIS: Attagene CIS-FACTORIAL HepG2 Assay for human Sterol Regulatory Element Binding (SREBP) (AID 2282962). As to conditions: HepG2 Attagene cis-factorial SREBP reporter, mRNA; actives raise or lower the signal. The method, boiled down: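 Endogenous SREBP activity read as cis-element-driven reporter transcript in transiently transfected HepG2, 24 h post-dosing; quantified via RT-PCR plus capillary electrophoresis of fluorescent fragments. Gain or loss of signal fitted relative to DMSO baseline.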

The nature of assay [15]: ATG_TA_CIS: Attagene CIS-FACTORIAL HepG2 Assay for human TA Basal Promoter (AID 2282964). As to conditions: HepG2 Attagene CIS-factorial TA basal promoter reporter; actives raise or lower the signal. The method, boiled down: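 Background-control readout: TA basal promoter reporter mRNA, fitted in both directions relative to DMSO. Measured by RT-PCR and capillary electrophoresis 24 hours after treating HepG2 human liver cells transiently carrying multiplexed cis-regulated reporter constructs.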

Assay [16] can be described thus: ATG_TCF_b_cat_CIS: Attagene CIS-FACTORIAL HepG2 Assay for human T-Cell-Factor with beta-catenin (TCF/b-cat) (AID 2282965). As to conditions: HepG2 TCF/beta-catenin cis-reporter transcription, actives raise or lower the signal. An outline of the steps: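 Endogenous transcription factor activity is captured through cis-promoter reporter constructs transiently introduced into human HepG2 liver cells. Induced reporter mRNA is measured after 24 h and fitted bidirectionally relative to DMSO.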

Assay [17] can be described thus: ATG_M_32_CIS: Attagene CIS-FACTORIAL HepG2 Assay for M32 Transcription Factor (Internal Marker) (AID 2282949).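 Note: background control marker of the multiplexed CIS panel rather than a real target.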 The settings on record: HepG2 Attagene cis-factorial M32 reporter, mRNA; actives raise or lower the signal. An outline of the steps:
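Transient MRTU transfection of HepG2; 24 h compound treatment; TriZol RNA, oligo(dT) RT, reporter PCR, 6-FAM primer extension, HpaI cut, CE. Gain/loss of signal vs DMSO.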

Assay [18] can be described thus: ATG_PBREM_CIS: Attagene CIS-FACTORIAL HepG2 Assay for human Phenobarbital-responsive Enhancer Module (PBREM) (AID 2282955). As to conditions: HepG2 PBREM cis-reporter, Attagene multiplexed transcription; actives raise or lower the signal. The method, boiled down: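 HepG2, transient MRTU transfection, 24 h dosing; RNA → oligo(dT) RT → PCR → 6-FAM extension → HpaI → CE. Bidirectional fit vs DMSO.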

Assay [19] deals with Signal transducer and activator of transcription 3 (Homo sapiens) (UniProt P40763). Description: ATG_STAT3_CIS: Attagene CIS-FACTORIAL HepG2 Assay for human Signal Transducer and Activator of Transcription 3 (STAT3) (AID 2282963). The settings on record: HepG2, Attagene cis-factorial STAT3 reporter transcription; actives raise or lower the signal. The method, boiled down: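 Cis-factorial format: endogenous transcription factors in HepG2 drive transfected reporter units. After 24 h treatment, reporter RNA was reverse-transcribed, amplified, FAM-labelled and HpaI-digested before CE analysis; activity scored in both directions against DMSO.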
Signal transducer and activator of transcription 3 (Homo sapiens), sequence (P40763 whole entry, looked up): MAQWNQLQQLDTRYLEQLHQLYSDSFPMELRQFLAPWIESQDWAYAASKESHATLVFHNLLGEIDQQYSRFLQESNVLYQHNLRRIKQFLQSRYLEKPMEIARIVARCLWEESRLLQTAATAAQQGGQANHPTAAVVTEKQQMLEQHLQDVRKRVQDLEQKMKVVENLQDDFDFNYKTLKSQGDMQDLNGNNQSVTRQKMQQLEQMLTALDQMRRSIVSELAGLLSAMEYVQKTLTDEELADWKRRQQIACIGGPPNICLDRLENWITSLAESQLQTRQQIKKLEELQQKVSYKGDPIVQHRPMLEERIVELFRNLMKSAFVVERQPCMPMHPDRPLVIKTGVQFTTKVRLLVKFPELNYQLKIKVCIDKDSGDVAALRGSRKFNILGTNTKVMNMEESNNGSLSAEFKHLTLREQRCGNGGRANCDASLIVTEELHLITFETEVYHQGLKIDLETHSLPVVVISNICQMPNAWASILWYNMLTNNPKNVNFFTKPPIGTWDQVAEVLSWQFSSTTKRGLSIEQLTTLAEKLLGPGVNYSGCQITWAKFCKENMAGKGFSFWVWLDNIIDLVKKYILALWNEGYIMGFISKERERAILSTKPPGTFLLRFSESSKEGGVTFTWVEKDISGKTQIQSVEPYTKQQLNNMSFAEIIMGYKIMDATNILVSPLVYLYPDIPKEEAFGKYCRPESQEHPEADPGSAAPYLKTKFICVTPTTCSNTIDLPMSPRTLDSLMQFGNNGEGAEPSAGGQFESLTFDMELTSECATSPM

Assay [20] deals with Hypoxia-inducible factor 1-alpha (Homo sapiens) (UniProt Q16665). As to the kind of experiment: ATG_HIF1a_CIS: Attagene CIS-FACTORIAL HepG2 Assay for human Hypoxia Inducible Factor 1 (HIF1A) (AID 2282951). The settings on record: HepG2 Attagene cis-factorial HIF1a reporter transcription; actives raise or lower the signal. An outline of the steps: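 HepG2, transient cis-reporter library, 24 h dosing. RNA → RT (oligo dT) → PCR → 6-FAM primer extension → HpaI → CE. Bidirectional curve fit vs DMSO.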
Hypoxia-inducible factor 1-alpha (Homo sapiens), sequence (Q16665 whole entry, looked up): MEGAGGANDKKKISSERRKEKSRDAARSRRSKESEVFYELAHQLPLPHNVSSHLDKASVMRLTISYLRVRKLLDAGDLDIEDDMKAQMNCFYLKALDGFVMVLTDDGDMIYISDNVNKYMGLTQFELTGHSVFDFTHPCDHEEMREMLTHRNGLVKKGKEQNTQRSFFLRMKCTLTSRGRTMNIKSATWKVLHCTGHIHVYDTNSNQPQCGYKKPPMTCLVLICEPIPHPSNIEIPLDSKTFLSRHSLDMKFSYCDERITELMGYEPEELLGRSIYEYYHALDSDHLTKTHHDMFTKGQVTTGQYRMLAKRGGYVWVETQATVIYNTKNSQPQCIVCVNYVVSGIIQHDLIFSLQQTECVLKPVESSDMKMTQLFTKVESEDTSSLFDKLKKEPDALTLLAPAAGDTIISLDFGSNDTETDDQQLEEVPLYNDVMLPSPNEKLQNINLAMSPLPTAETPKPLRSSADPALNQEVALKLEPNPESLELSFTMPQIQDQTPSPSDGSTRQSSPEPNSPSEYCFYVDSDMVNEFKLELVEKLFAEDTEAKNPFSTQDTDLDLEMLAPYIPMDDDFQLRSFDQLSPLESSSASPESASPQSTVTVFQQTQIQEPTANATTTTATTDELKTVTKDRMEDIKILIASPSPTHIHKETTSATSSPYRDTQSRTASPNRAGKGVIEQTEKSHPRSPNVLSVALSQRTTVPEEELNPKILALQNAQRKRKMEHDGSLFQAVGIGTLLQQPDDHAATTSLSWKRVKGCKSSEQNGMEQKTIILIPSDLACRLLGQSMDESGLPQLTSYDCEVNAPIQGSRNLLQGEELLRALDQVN

Bile acid receptor (Homo sapiens), sequence (Q96RI1 whole entry, looked up): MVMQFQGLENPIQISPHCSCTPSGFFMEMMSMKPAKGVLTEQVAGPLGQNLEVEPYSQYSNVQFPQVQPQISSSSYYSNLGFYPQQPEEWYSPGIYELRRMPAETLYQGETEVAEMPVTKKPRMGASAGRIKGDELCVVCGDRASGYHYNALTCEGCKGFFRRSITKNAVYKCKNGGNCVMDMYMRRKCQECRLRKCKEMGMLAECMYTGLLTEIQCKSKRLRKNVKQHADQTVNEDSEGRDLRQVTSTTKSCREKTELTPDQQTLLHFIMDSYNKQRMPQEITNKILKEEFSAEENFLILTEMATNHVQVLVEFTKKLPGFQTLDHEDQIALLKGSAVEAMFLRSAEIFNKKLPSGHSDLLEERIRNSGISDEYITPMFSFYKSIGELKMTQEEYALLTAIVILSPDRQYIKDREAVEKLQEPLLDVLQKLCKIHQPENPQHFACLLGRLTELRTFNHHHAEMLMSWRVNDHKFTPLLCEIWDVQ
Heat shock factor protein 1 (Homo sapiens), sequence (Q00613 whole entry, looked up): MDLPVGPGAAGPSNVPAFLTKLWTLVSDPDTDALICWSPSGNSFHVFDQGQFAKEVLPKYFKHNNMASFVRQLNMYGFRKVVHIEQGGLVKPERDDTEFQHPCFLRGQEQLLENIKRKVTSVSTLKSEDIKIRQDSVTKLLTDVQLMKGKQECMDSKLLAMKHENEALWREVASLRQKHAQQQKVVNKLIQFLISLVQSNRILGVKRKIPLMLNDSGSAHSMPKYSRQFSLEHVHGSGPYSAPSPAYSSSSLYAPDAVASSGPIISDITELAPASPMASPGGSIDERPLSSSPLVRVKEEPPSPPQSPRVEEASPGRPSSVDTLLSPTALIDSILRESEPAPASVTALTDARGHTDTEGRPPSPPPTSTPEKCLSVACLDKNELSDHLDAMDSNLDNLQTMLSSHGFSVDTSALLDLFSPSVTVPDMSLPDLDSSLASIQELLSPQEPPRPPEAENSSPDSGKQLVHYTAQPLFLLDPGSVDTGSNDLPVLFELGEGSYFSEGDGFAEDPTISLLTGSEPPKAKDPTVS
Paired box protein Pax-6 (Homo sapiens), sequence (P26367 whole entry, looked up): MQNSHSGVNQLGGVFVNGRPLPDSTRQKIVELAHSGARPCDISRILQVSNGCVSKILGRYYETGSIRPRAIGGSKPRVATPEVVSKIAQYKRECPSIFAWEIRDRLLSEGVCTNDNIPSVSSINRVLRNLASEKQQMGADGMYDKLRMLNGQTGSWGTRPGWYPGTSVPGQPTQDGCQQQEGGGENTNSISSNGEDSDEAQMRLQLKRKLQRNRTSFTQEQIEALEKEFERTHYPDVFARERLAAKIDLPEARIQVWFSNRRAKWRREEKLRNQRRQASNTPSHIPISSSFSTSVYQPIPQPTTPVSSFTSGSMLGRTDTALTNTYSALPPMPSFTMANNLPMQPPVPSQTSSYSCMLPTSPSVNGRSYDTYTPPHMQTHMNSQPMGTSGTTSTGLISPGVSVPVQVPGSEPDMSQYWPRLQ
Transcription factor Sp1 (Homo sapiens), sequence (P08047 whole entry, looked up): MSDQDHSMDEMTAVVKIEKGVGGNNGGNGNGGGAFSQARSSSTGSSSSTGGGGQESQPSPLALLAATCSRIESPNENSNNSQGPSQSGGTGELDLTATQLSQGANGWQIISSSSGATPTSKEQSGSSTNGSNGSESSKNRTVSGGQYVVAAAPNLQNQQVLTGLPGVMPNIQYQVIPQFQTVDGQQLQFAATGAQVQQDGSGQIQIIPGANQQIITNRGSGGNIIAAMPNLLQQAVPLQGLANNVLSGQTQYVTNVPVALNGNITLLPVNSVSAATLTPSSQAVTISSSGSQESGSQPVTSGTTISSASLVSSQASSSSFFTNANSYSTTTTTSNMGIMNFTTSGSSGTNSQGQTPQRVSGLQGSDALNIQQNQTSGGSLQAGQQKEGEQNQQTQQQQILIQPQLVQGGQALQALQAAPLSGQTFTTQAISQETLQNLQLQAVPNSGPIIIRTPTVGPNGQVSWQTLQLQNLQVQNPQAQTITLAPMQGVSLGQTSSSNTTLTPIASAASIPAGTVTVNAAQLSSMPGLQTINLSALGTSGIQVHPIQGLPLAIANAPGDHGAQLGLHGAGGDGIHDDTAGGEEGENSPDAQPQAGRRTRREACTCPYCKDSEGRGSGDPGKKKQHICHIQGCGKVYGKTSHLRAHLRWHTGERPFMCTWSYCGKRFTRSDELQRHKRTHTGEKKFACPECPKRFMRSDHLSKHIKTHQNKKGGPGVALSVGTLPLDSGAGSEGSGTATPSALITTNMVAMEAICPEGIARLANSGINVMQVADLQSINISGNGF

For the molecule `CCCc1c(OCCCOc2ccc(OCC(=O)O)cc2)ccc(C(C)=O)c1O`, the call in assay [1], in [2], in assay [3], in assay [4], in assay [5] and in assay [8] was inactive. In addition, the outcome in assay [12], in assay [13] and in assay [14] was inactive. Moreover, the AC50 in [6] is 150 µM (active); in assay [7] it was 79.2 µM (active); in assay [9] it was 8.44 µM (active); in [10], 0.272 µM (active); in assay [11], 4.66 µM (active); in assay [15], 26.7 µM (active). Also, in [16], the AC50 was 25.6 µM (active).

For `CCCCCCCCCOC(C)=O`, the result in [1], in assay [2], in [17], in assay [4], in [5] and in assay [6] was inactive. Further, the outcome in assay [7], in [18], in [8], in assay [10], in [12] and in assay [13] was inactive. Further, the call in assay [14], in assay [19], in assay [15] and in assay [16] was inactive. Moreover, in assay [9], the AC50 is 49 µM (active).

On to `O=C(O)Cc1cccc2ccccc12`, for which the result in assay [1], in [3], in assay [17], in assay [4], in assay [5] and in assay [6] was inactive. Moreover, the call in assay [7], in assay [8], in [9], in assay [11], in assay [12] and in assay [14] was inactive. The molecule was called inactive in [19], in assay [15] and in [16]. Moreover, the AC50 in assay [10] was 100 µM (active).

As to `CN(CCOc1ccc(CC2SC(=O)NC2=O)cc1)c1ccccn1` (configuration not stated), the molecule was classed as inactive in assay [1], in assay [3], in [17], in [4], in [20] and in assay [5]. The call in assay [6], in assay [7], in [8], in assay [12], in [13] and in [19] was inactive. Besides, the outcome in [15] and in assay [16] was inactive. For the same molecule, the concentration at half-maximal activity (AC50) is 66.1 µM (active) in assay [18], 6.08 µM (active) in [9], 9.64 µM (active) in assay [11] and 5.58 µM (active) in [14].
